High-throughput results: PubChem, National Center for Advancing Translational Sciences (NCATS)
Only some compounds are listed: those with a hit (about 6.8% of all), similar ones and a draw of the others.
KB-3-1 tox: kills parental KB-3-1 adenocarcinoma cells; 1.4% of 400,000 active; Potency, µM (top dose mostly 46.1 µM), most hits filed as cytotoxic; KB-3-1 viability, CellTiter-Glo ATP luminescence, 72 h; AID 1347075; further: nearly all actives have a fitted effect of over 60% in size
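Luminescent ATP read-out (CellTiter-Glo) measures survival of drug-naive KB-3-1 cells after 72 h compound exposure at 37 °C. Titration series was screened from lowest to highest concentration, with DMSO vehicle plates as background controls.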
KB-V1 MDR tox: kills drug-selected multidrug resistant KB-V1 cells; AID 1347076; Potency, µM (doses to about 46.1 µM), actives largely listed as cytotoxic; KB-V1 MDR cells viability, CellTiter-Glo, 72 h; 3.4% of 400,000 active; further: nearly all actives have a fitted effect of over 60% in size
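Luminescent ATP read-out (CellTiter-Glo, 10 min) measures survival of drug-selected KB-V1 MDR cells after 72 h, 37 degrees C compound exposure. Medium: phenol-red-free DMEM, 10% FBS. Values from fitted concentration-response curves.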
MCF10A rereplic: induces DNA re-replication in MCF 10a normal breast cells. AID 624296. Potency, µM (highest dose often 46.1 µM), most hits filed as activators. 2.9% of 350,000 active. MCF 10A DNA re-replication, Hoechst nuclear intensity, 48 h; further: nearly all actives have a fitted effect of over 50% in size
TSG101-PTAP inh: blocks PTAP/TSG101 interaction to inhibit HIV-1 budding | Q99816 | Fluorescence polarization, FITC-PTAP peptide / Tsg101 binding | Potency, µM (top dose mostly 115 µM), actives largely listed as inhibitors | 340,000 tested, under 10 active; active means well fitted inhibition curve with a large enough effect in the main read-out, with a control signal flat, not every such curve was filed as active; inconclusive means small, poorly fitted or top-dose-only effect, or effect the other way, or a change in a side signal; inactive means no such curve, though single readings can be large or run the other way
Target sequence (Q99816 whole entry, looked up): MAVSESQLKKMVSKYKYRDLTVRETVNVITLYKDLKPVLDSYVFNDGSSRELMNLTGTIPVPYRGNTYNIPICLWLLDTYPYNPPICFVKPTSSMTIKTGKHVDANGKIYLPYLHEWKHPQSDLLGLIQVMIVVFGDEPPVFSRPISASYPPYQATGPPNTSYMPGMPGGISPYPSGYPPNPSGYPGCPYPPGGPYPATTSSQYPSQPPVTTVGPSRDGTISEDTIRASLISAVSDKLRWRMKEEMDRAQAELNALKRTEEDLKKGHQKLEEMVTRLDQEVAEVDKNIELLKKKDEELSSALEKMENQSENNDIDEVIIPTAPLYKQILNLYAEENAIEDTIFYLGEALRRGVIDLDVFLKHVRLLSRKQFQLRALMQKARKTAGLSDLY
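FP read-out: FITC-PTAP peptide, 50 nM final, binding Tsg101 binding domain, 10 uM final; 20 min, r.t.; 10 mM HEPES pH 7.5, 0.15 M NaCl, 0.01% Tween 20, 3 mM EDTA, 0.1 mM TCEP.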
SW480 rereplic: DNA re-replication induction in SW480 cells | SW480 DNA re-replication, Hoechst DNA content imaging, 48 h | Potency, µM (top dose mostly 46.1 µM), actives largely listed as activators | 1.8% of 340,000 active | AID 624297; further: nearly all actives have a fitted effect of over 55% in size
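Image-based read-out: total Hoechst fluorescence of nuclei (405 nm excitation, 500-530 nm emission), with hits raising the fraction of high-intensity nuclei. SW480 colon cells incubated 48 hr with compounds at 37 C.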
PINK1 modulator: changes PINK1 expression. PINK1 immunofluorescence, high-content cytometry, 24 h. Potency, µM (series often up to 76.6 µM), actives largely listed as activators. 0.2% of 410,000 active; active means well fitted activation curve with a large enough effect; inconclusive means small, poorly fitted or top-dose-only effect; cell line not stated here; further: nearly all actives have a fitted effect of over 65% in size
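PINK1 protein level read as immunofluorescence by microplate cytometer in a fixed, stained stable cell line after 24 h exposure to five compound concentrations, with CCCP as control.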
Hits are given with their value; - = inactive; ? = inconclusive; . = no result given. Unless noted, the call rests on the fitted dose curve; in most records, active means well fitted curve in the direction sought with a large enough effect; inconclusive means small, poorly fitted or top-dose-only effect, or another doubt; inactive means no such curve, though single readings can be large; an effect the other way counts as inactive or inconclusive.

SMILES	KB-3-1 tox	KB-V1 MDR tox	MCF10A rereplic	TSG101-PTAP inh	SW480 rereplic	PINK1 modulator
Cc1ccc(C(C(=O)NCC2CCCO2)N(Cc2ccccc2)C(=O)c2ccc(-c3ccccc3)[nH]2)o1 (stereo not given)	-	-	?	-	?	-
O=C(Nc1cn(-c2ccccc2)nc1-c1ccc(F)cc1)c1ccccc1	-	16µM	-	-	-	-
N#Cc1nc(N2CCCCC2)nc(N(c2ccccc2)c2ccccc2)n1	-	-	.	.	.	-
O=C(Nc1nc(-c2ccco2)cs1)c1ccccc1	-	-	-	-	-	-
CCN(C(=O)c1nn(-c2ccc(OC)c(Cl)c2)c(=O)c2c1c1ccccc1n2C)c1cc(OC)ccc1OC	-	-	.	.	.	-
O=Cc1ccc2noc(-c3ccc(Cl)cc3)c2c1	?	23.1µM	-	-	?	-
Clc1ccc(N2N=C(c3cccs3)CC2c2ccco2)cc1 (stereo not given)	-	-	4.6µM	-	?	-
Cc1ccc(CNc2ncccc2-c2nc3cc(Cl)ccc3o2)cc1	-	?	?	-	-	-
N#CC(C#N)=C1C=CC=CN1/C(=C\c1ccccc1Cl)C(=O)c1ccccc1	?	?	6.5µM	-	9.2µM	-
CCCn1c(=N)c(S(=O)(=O)c2ccc(F)cc2)cc2c(=O)n3cccc(C)c3nc21	-	-	5.2µM	-	?	-
Cc1ccc(NC(=O)c2ccc(OCC3CCCO3)cc2)cc1 (stereo not given)	-	21µM	?	-	-	-
Cc1ccc2nc(-c3ccc(NC(=O)CSc4nc(N)cc(=O)[nH]4)cc3)sc2c1	?	-	-	-	3.7µM	-
Cc1cc2c(cc1S(=O)(=O)N1CCN(c3cccc(C(F)(F)F)c3)CC1)OCC(=O)N2	-	-	23µM	-	?	-
O=C(NNc1nc2ccc(Cl)cc2s1)c1cc(-c2cccs2)nc2ccccc12	?	?	18µM	-	?	-
CCOc1cc(C)c(-c2onc(C(F)(F)F)c2-c2csc(C)n2)c(O)c1	?	13µM	?	-	-	-
O=C(NCc1ccccc1)c1ccc2c(c1)N(Cc1ccc(F)cc1)CCS2	?	-	.	.	.	-
CC1CN(Cc2cc(=O)oc3cc(O)c(Cl)cc23)CC(C)O1 (stereo not given)	-	-	-	-	-	-
Cc1nc2ccccn2c1-c1csc(Nc2cccc(O)c2)n1	?	10.3µM	?	-	?	-
CS(=O)(=O)N1CCC2(CCN(c3ccccc3)CC2)CC1	.	.	.	.	.	-
CCCCNC(=O)c1ccc2nc(-c3cccs3)c(-c3cccs3)nc2c1	-	-	.	.	.	-
CCOC(=O)c1[nH]c(C)c(C(=O)Nc2cc(OC)ccc2OC)c1C	1.3µM	0.5µM	0.63µM	-	1.3µM	-
O=C(NC(=S)Nc1ccccc1C(F)(F)F)c1ccccc1F	-	-	10.3µM	-	-	-
O=C(Nc1cccc(-c2nc3ncccc3o2)c1)c1ccc(-c2cccc(Cl)c2Cl)o1	-	6.5µM	.	.	.	-
Cc1ccc(C(=O)Nc2ccccc2C(=O)NCc2cccnc2)cc1	-	-	-	-	-	-
O=C1CN(C(=O)COC(=O)c2ccccc2O)c2ccccc2N1	-	-	-	-	-	-
SMILES	KB-3-1 tox	KB-V1 MDR tox	MCF10A rereplic	TSG101-PTAP inh	SW480 rereplic	PINK1 modulator
Cc1ccc2[nH]c3c(c2c1)SC(C)(C)CC3=O	-	-	18µM	-	?	-
COc1cc(Cl)c(C)cc1NC(=O)CN1C(=O)C2CCCCC2C1=O (stereo not given)	-	23µM	-	-	-	-
COCCCN1CN=C(NS(=O)(=O)c2ccc(NC(C)=O)cc2)NC1	-	?	.	.	.	-
COc1ccc(C)cc1N(C(=O)COc1ccccc1)c1nc2ccccc2s1	-	20.6µM	-	-	-	-
COc1cc2c(cc1OC)/C(=C/c1ccc(Cl)cc1)C(=O)OC2	-	-	13µM	-	?	-
C=C(C)COc1ccc(-c2[nH]ncc2-c2ccccc2OC)c(O)c1	?	?	15µM	-	?	-
CCCCn1c(-c2nonc2NC(=O)c2ccccc2Cl)nc2ccccc21	3.26µM	?	-	-	-	-
CCOc1ccccc1NC1(c2ccccc2)C(=O)c2ccccc2C1=O	-	-	.	.	.	-
CCOC(=O)c1c(C)oc2nc(C)nc(N3CCN(c4cccc(C)c4C)CC3)c12	-	-	.	.	.	-
CCOc1ccccc1-n1nnc(-c2nsc(NC(=O)c3ccc(C)cc3)n2)c1C	?	-	.	.	.	-
C=CCN(c1ccccc1Cl)S(=O)(=O)c1cccc(C(=O)NCCc2ccc(OC)cc2)c1	23µM	2.3µM	-	-	-	-
N#CCSc1n[nH]c2nc3c(c(=O)n12)C1(CCCC1)Cc1ccccc1-3	-	-	10.3µM	-	-	-
